# Screening results: PubChem BioAssay, National Center for Advancing Translational Sciences (NCATS)
# The list is not random: actives were taken first. Their share in the collection is about 19%.
# IL-1B inflam inh = qHTS for Inhibitors of Inflammasome Signaling: IL-1-beta AlphaLISA Primary Screen; THP-1 LPS/ATP IL-1B secretion, AlphaLISA, 16 h; active compounds read low; activity change, % at 57.5 µM; hit rate 4.7% among 360,000; AID 743279, 2014; in the data active means activity change below about -50%; inconclusive means mostly about -30% to -49%
#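 Secreted IL-1B measured by AlphaLISA bead assay after 16 h compound exposure of THP-1 cells; compounds (final up to 57.5 uM) added 1 h before LPS (250 ng/mL) and ATP (1.25 mM) stimulation; lower signal means less secretion.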
# TDP1 cell noCPT = qHTS for Inhibitors of human tyrosyl-DNA phosphodiesterase 1 (TDP1): qHTS in cells in absence of CPT | DT40 Tdp1-/- hTDP1 cells, no CPT, ATP luminescence, 48 h | Potency, µM (highest dose often 46.2 µM), usual class: inhibitors | hit rate 15% among 420,000 | AID 686978, 2013; further: nearly all actives have a fitted effect of over 55% in size
#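 Readout: luminescence from CellTiter-Glo after 30 min in the dark at RT. Cells: DT40 Tdp1-/- with stable hTDP1, 400/well. Exposure: compounds alone, ≥48 hr, 37 °C.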
# TDP1 cell CPT = qHTS for Inhibitors of human tyrosyl-DNA phosphodiesterase 1 (TDP1): qHTS in cells in presence of CPT; chicken DT40 Tdp1-/-;hTDP1 cells + 20 nM CPT, ATP luminescence, 48 h; Potency, µM (series often up to 46.2 µM), actives largely listed as inhibitors; hit rate 12% among 420,000; further: nearly all actives have a fitted effect of over 55% in size
#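 Cell growth measured by CellTiter-Glo luminescence after a minimum 48 h, 37 C compound exposure with 20 nM CPT in Tdp1-knockout DT40 cells stably expressing hTDP1, seeded 400/well; qHTS titration format.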
# HT1080 IDH1KD tx = qHTS for induction of synthetic lethality in tumor cells producing 2HG: qHTS for the HT-1080-IDH1KD cell line; HT-1080 IDH1 knockdown viability, ATP luminescence, 48 h; Potency, µM (titrated, usually from 46.1 µM), actives largely listed as cytotoxic; hit rate 2% among 360,000; AID 686971, 2013
#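 Assay cells: HT-1080 with IDH1 knockdown, 750 per well, RPMI/5% FBS. Exposure: 48 h at 37 °C following 2 h pre-incubation. Read: CellTiter-Glo luminescence; fitted concentration-response, curve class assigned.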
# HT1080NT lethal = qHTS for induction of synthetic lethality in tumor cells producing 2HG: qHTS for the HT-1080-NT fibrosarcoma cell line; HT-1080-NT fibrosarcoma viability, CellTiter-Glo ATP luminescence, 48 h; Potency, µM (series often up to 46.1 µM), most hits filed as cytotoxic; hit rate 1.6% among 360,000;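 further: NT is the 2HG producing partner of a matched IDH1 knockdown line; nearly all actives have a fitted effect of over 55% in size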
#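 A 48-hour cytotoxicity screen used HT-1080-NT cells plated 2 hours before compound delivery. ATP-based CellTiter-Glo luminescence measured viability, normalized to DMSO and no-cell controls.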
# A number is an active result; - = inactive; ? = inconclusive; . = not tested or not shown. Unless noted, the call rests on the fitted dose curve; in most records, active means well fitted curve in the direction sought with a large enough effect; inconclusive means small, poorly fitted or top-dose-only effect, or another doubt; inactive means no such curve, though single readings can be large; an effect the other way counts as inactive or inconclusive.
SMILES,IL-1B inflam inh,TDP1 cell noCPT,TDP1 cell CPT,HT1080 IDH1KD tx,HT1080NT lethal
CCC(=O)N1CCc2cc(Br)cc(S(=O)(=O)NCCc3cccc(C)c3)c21,.,23µM,16µM,.,.
CCc1ccc(NC(=O)c2cnc(N3CCN(c4ccccn4)CC3)c3ccccc23)cc1,-,6.5µM,7.3µM,-,-
Cc1ccc2nc(NCc3ccccc3)c3nncn3c2c1,.,-,-,.,.
CC(=O)Nc1nonc1-c1nnc(SCc2ccccc2F)n1C,.,-,?,.,.
CCC(C)CCN1C(Nc2ccccc2)=NC[C@@H]1Cc1ccccc1 (some centres undefined),?,16µM,21µM,-,?
Cc1cccc(OCC(=O)O/N=C(\N)Cc2ccc(Cl)cc2)c1,-,?,-,-,-
CC(=O)N1CCN(S(=O)(=O)c2cccc(C(=O)NC3CC3)c2)CC1,-,-,-,-,-
Cc1nc2nc[nH]c2cc1Br,-,-,-,-,-
CCOC(=O)c1c(-c2ccccc2)oc2cc(CN(C)C)c(O)c(CN(C)C)c12,-,?,?,11µM,?
C[C@H](CO)N1C[C@H](C)[C@H](CN(C)S(=O)(=O)c2cccs2)Oc2ccc(NC(=O)Nc3ccc4c(c3)OCO4)cc2CC1=O,?,16µM,?,?,?
Cc1ccc(C(=O)NC(=S)Nc2ccc(NC(=O)c3cccs3)cc2)cc1[N+](=O)[O-],-,3.66µM,8.2µM,20.6µM,?
CCOc1ccc(CCNC(=O)Cn2ccc3cc(S(=O)(=O)N4CCCCCC4)ccc32)cc1,.,13µM,20.6µM,.,.
CCCCCCCCNc1ccccc1S(=O)(=O)NCc1ccccc1,-,18µM,?,?,?
O=C1C2C3C=CC(O3)C2C(=O)N1N=Cc1cccc2ccccc12 (centres undefined),-,-,-,-,-
c1ccc2sc(N3CCCCC3)nc2c1,-,-,-,-,-
COCCCNC(=O)c1cnn(-c2ccc(F)cc2F)c1C1CCNCC1,.,?,-,.,.
CC(C)(C)C1CCC(CN2C(Nc3ccccc3)=NC[C@@H]2Cc2ccccc2)CC1 (some centres undefined),?,13µM,23µM,-,-
NC(=O)c1ccccc1OCC(=O)c1ccc(Cl)cc1,-57,?,-,-,-
CC(C)(C)OC(=O)NCCCC[C@H](NC(=O)c1[nH]cnc1C(=O)N[C@@H](Cc1ccccc1)C(=O)OCc1ccccc1)C(=O)OC(C)(C)C,-,?,?,-,?
CC(C)S(=O)(=O)c1cnc(-c2ccccn2)nc1N,-,-,-,-,-
COc1cccc(NC(=O)c2cccc(N3C(=O)C4CCC(C)CC4C3=O)c2)c1 (centres undefined),-,-,-,-,-
CCNc1ncc2nc(-c3ccc(F)cc3)c(=O)n(Cc3ccc(F)cc3)c2n1,.,-,-,.,.
CCOC(=O)c1cc(S(=O)(=O)N2CCN(c3ccc(C(C)=O)cc3)CC2)[nH]n1,.,16µM,18µM,.,.
CCOC(=O)CSC1=NC(=O)/C(=C/c2ccc(OC)cc2)S1,-86,1.3µM,1.5µM,?,?
CC(C)c1ccc(NC(=O)C2Cc3c(-c4ccc5c(c4)OCO5)ccnc3O2)cc1 (centres undefined),-58,15µM,?,?,?
SMILES,IL-1B inflam inh,TDP1 cell noCPT,TDP1 cell CPT,HT1080 IDH1KD tx,HT1080NT lethal
COc1ccc(OC)c(NC(=O)Cn2c(=O)n(CC3CCCO3)c(=O)c3cc(OC)c(OC)cc32)c1 (centres undefined),-,-,-,-,-
COC(=O)c1ccc(Nc2cc(C)nc3ccccc23)cc1,-97.3,18.4µM,?,20.6µM,18.4µM
CC(=O)OCC(=O)Nc1cc(C#N)cc(NC(=O)COC(C)=O)c1Cl,.,-,-,.,.
Cc1ccc(C(=O)Nc2ccccc2N2CCN(C(=O)C(C)C)CC2)cc1C,-,13µM,?,-,-
Cc1noc(C)c1NC(=O)Nc1ccc2c(c1)CC(=O)N([C@@H](C)CO)C[C@@H](C)[C@@H](CN(C)C(=O)Nc1cccc3ccccc13)O2,-,-,-,-,-
Cc1ccc(-c2cccc(C3CC=CC4C3C(=O)N(Cc3ccccc3)C4c3cc(C)ccc3F)c2)cc1 (centres undefined),-,14.6µM,16.4µM,-,-
Cc1ccc(S(=O)(=O)N2CCC(=O)N(CCOC(=O)Nc3cc(C)cc(C)c3)CC2)cc1,-,?,16.4µM,-,-
COc1ccc(Cl)cc1NC(=O)CSc1ccc2nnc(CCNS(=O)(=O)c3ccccc3)n2n1,.,?,18.4µM,.,.
CCOC(=O)c1c(C)n(-c2ccccc2)c2ccc(OC(=O)c3ccccc3NC(=O)C(C)C)cc12,.,18.4µM,?,.,.
COCC(=O)N(C)c1nnc(-c2cnc(C)cn2)s1,-,-,-,-,-
CCC1CCCCN1S(=O)(=O)c1ccc(NC(=O)C2CCN(C(=O)c3ccco3)CC2)cc1 (centres undefined),-,?,-,-,?
COc1ccc2nccc(C(N)=O)c2c1,-,-,-,-,-
CCCS(=O)(=O)NC(=O)C1(C)CCN(C(=O)c2ccnc(Cl)c2)C1 (centres undefined),-,-,-,-,-
CC(C)(C)OC(=O)CC1(C#N)c2ccccc2C(Br)=CN1C(=O)c1ccccc1 (centres undefined),-,16µM,?,?,-
CC(=O)N1CCN(S(=O)(=O)c2ccc(S(=O)(=O)NCC(C)C)cc2)CC1,-,-,-,-,-
COC(=O)c1ccccc1NC(=O)c1cc2cc(C)ccc2n1C,.,5.8µM,6.5µM,.,.
Cn1c(=O)n(C)c2cc(N3CCCCC3)c(NC(=O)c3ccccc3)cc21,-,?,29µM,-,?
CCN(CC)S(=O)(=O)c1ccc(N2CCN(CCO)CC2)nc1,-,-,-,-,-
N/C(=N\O)c1ccc(NC(=O)c2ccc(Br)o2)cc1,-,?,18µM,-,-
Nc1nc(N)c2[nH]c(=S)[nH]c2n1,-,-,-,-,-
O=C(NCCCN1CCC(Cc2ccccc2)CC1)c1ccc(CS(=O)c2ccccc2Cl)o1 (centres undefined),-,20.6µM,23.1µM,-,?
O=C(NCc1ccco1)C(=O)c1cn(CC(=O)N2CCCCC2)c2ccccc12,-,-,-,-,-
O=C(COc1ccccc1[N+](=O)[O-])N/N=C/c1ccc(O)c([N+](=O)[O-])c1,-,-,?,-,-
